# Reference: PubChem BioAssay (NCI)
# Compounds without any hit were thinned out: in the full panel of roughly 79,000, 15% have a hit. A number with no mark means an inactive call. Active and inactive are the calls of the source. Cut-off read from the data, not from the text of the source: active = growth inhibition above about 70%; inactive = the rest.
# How the values were obtained:
# [1] = NCI Yeast Anticancer Drug Screen. Data for the rad50 strain (AID 155);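 note: 0% = growth of vehicle-only cultures of the same strain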; details: S. cerevisiae rad50 strain growth inhibition, hits give high values
# How it was run: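 Cells are treated with compound, grown, and their growth is then scored against vehicle-only cultures of the same repair-deficient yeast strain.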
# [2] = NCI Yeast Anticancer Drug Screen. Data for the mec2-1 strain (AID 157); details: S. cerevisiae mec2-1 strain, hits give high values
# How it was run: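 Growth inhibition is read against vehicle-treated controls after compound exposure of the mec2-1 yeast strain, which is defective in DNA damage repair or cell cycle control.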
# [3] = NCI Yeast Anticancer Drug Screen. Data for the sgs1 mgt1 strain (AID 161);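 note: 0% = growth of cultures given vehicle only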; details: S. cerevisiae sgs1 mgt1 strain, hits give high values
# How it was run: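 This yeast growth screen uses a strain with defined DNA-repair lesions; compound-treated growth is compared with vehicle-treated growth.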
# [4] = NCI Yeast Anticancer Drug Screen. Data for the cln2 rad14 strain (AID 165);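 note: 0% = growth equal to vehicle treated cultures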; details: S. cerevisiae cln2 rad14 strain, hits give high values
# How it was run: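 Growth inhibition, relative to vehicle-treated controls, is the read-out. The test organism is a yeast strain with defined genetic alterations, cln2 rad14.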
# [5] = NCI Yeast Anticancer Drug Screen. Data for the bub3 strain (AID 167); details: S. cerevisiae bub3 mutant strain, hits give high values
# How it was run: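 Part of a panel of yeast mutants defective in DNA damage repair or cell cycle regulation. Each strain is grown with compound, and inhibition is calculated relative to solvent-treated cultures.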
# [6] = NCI Yeast Anticancer Drug Screen. Data for the mlh1 rad18 strain (AID 175); details: S. cerevisiae mlh1 rad18 strain growth inhibition, hits give high values
# How it was run: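 Cells of a genetically altered yeast strain, deficient in DNA damage repair, were treated with compound. Their growth was then compared with that of vehicle-treated cultures to give inhibition.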
# [7] = at 5.0 µM (retest, dose inferred, filed as 0.5)
# [8] = at 50.0 µM (retest, dose inferred, filed as 5.0)
Compound,"growth inhibition [1, 7]","growth inhibition [1, 8]",growth inhibition ([1]; at 50.0 µM),"growth inhibition [2, 7]","growth inhibition [2, 8]",growth inhibition ([2]; at 50.0 µM),"growth inhibition [3, 7]","growth inhibition [3, 8]",growth inhibition ([3]; at 50.0 µM),"growth inhibition [4, 7]","growth inhibition [4, 8]",growth inhibition ([4]; at 50.0 µM),"growth inhibition [5, 7]","growth inhibition [5, 8]",growth inhibition ([5]; at 50.0 µM),"growth inhibition [6, 7]","growth inhibition [6, 8]",growth inhibition ([6]; at 50.0 µM)
CCCCCN(CCC)CCCCCCCCCN1CCCc2cc(OC)ccc21,-8%,-2%,97.3% (active),-6%,-7%,97.7% (active),2%,2%,62.9%,-7%,-10%,97% (active),-4%,-3%,91% (active),-5%,-5%,98% (active)
CCN(CC)CC(O)c1c(-c2ccccc2)c(-c2ccccc2)c2n1CCC2 (stereo not given),-4%,92% (active),93.7% (active),-3%,96% (active),32%,-2%,83% (active),56.7%,-11%,17%,-4.75%,-3%,90% (active),92.6% (active),-9%,92% (active),47.6%
NC(=O)NC(=O)N/N=C/c1ccc([N+](=O)[O-])o1,2%,25%,74.8% (active),1%,20%,22.9%,5%,27%,68.2%,-1%,12%,38%,-5%,17%,27.2%,4%,40%,61.5%
O=C1c2ccccc2-c2cc([N+](=O)[O-])c([N+](=O)[O-])cc21,16%,99% (active),93.2% (active),19%,45%,98.6% (active),21%,99% (active),96% (active),-15%,90% (active),90% (active),7%,99% (active),98.7% (active),5%,98% (active),98.3% (active)
c1ccc([P+](CCCCCC[P+](c2ccccc2)(c2ccccc2)c2ccccc2)(c2ccccc2)c2ccccc2)cc1,61%,85% (active),81.7% (active),46%,94% (active),84.8% (active),38%,97% (active),83.3% (active),36%,68%,78.2% (active),43%,77% (active),86.6% (active),52%,94% (active),81.7% (active)
CC[N+](C)(CC)CCC(=O)/C=C/c1ccccc1,15%,54%,87.5% (active),11%,69%,93% (active),5%,55%,88.6% (active),16%,49%,53.1%,3%,74% (active),76.5% (active),11%,46%,-47.8%
O=C(CC[P+](c1ccccc1)(c1ccccc1)c1ccccc1)c1ccccc1,10%,78% (active),94.8% (active),6%,92% (active),94.8% (active),4%,74% (active),86.2% (active),-3%,71% (active),95.6% (active),7%,79% (active),94.8% (active),3%,84% (active),93.1% (active)
COc1ccc(CC2=CC(=O)C(=O)C=C2C)cc1,2%,27%,47.4%,0%,29%,11.2%,9%,39%,47%,0%,4%,11.2%,-2%,21%,38%,14%,51%,36.4%
CN(C)c1ccc(/C=C/C(=O)c2ccc([N+](=O)[O-])cc2)cc1,38%,48%,-21.7%,45%,42%,-16%,-9%,24%,-16.7%,24%,41%,-4.5%,21%,23%,-13.4%,34%,45%,-47.2%
CC(NNC(=S)N1CCCC1)c1ccccn1 (stereo not given),63%,97% (active),98.8% (active),52%,98% (active),98.7% (active),63%,98% (active),98.9% (active),48%,98% (active),99% (active),53%,98% (active),99.2% (active),60%,98% (active),98.8% (active)
O=C(CC(=O)c1ccncc1)c1ccccc1,7%,96% (active),97.2% (active),7%,90% (active),94.7% (active),1%,93% (active),97% (active),-16%,96% (active),93.8% (active),-1%,98% (active),97.6% (active),0%,99% (active),98% (active)
COc1ccc(C2N(Cc3ccc(Cl)cc3)CCN2Cc2ccc(Cl)cc2)cc1,9%,70% (active),46.6%,9%,59%,32.2%,37%,89% (active),71.2% (active),21%,53%,69.2%,34%,91% (active),25.9%,25%,72% (active),50.5%
CCCCCCCCCCCCCCCCNC(C)c1ccccc1 (stereo not given),0%,-3%,98.1% (active),-1%,9%,98.7% (active),6%,4%,99% (active),-9%,-4%,97.5% (active),-6%,-6%,99% (active),-2%,9%,98.3% (active)
O=[N+]([O-])C(/C=C(\Cl)n1nnc2ccccc21)=C(/Cl)n1nnc2ccccc21,25%,36%,-1.95%,17%,18%,-3.7%,13%,26%,25.2%,11%,11%,13.4%,27%,27%,14.4%,22%,35%,17.3%
Cc1ccc(N=Nc2c(C)c(C#N)c(=S)n(C3OC(CO)C(O)C(O)C3O)c2-c2ccccc2)cc1 (stereo not given),-8%,-2%,35%,-5%,2%,50.5%,-1%,12%,65.2%,12%,15%,46%,-4%,-10%,42%,-17%,21%,68.8%
CCOC(=O)/C=C\c1c(Cl)n(-c2ccccc2)c(=O)n(-c2ccccc2)c1=O,31%,98% (active),87.7% (active),24%,99% (active),90.5% (active),23%,99% (active),89.8% (active),26%,99% (active),90.3% (active),31%,99% (active),85.6% (active),27%,98% (active),92.3% (active)
O=C(NC1(OC(=O)c2ccc(Cl)cc2)CC1)c1ccc(Cl)cc1,6%,97% (active),97.8% (active),14%,98% (active),97.9% (active),15%,91% (active),95.5% (active),25%,97% (active),97.5% (active),-8%,98% (active),97.1% (active),24%,97% (active),96.8% (active)
CCCCC(Cc1ccccc1)(C(=O)O)c1ccccc1 (stereo not given),11%,98% (active),99% (active),18%,98% (active),98.2% (active),16%,99% (active),98.9% (active),31%,99% (active),98% (active),3%,97% (active),96% (active),14%,99% (active),98.8% (active)
Cc1cc(C)c(S(=O)(=O)c2c(C)cc(C)cc2C)c(C)c1,-3%,-7%,39%,-4%,-9%,12.5%,-4%,-4%,6.2%,-5%,-22%,41.7%,-3%,-6%,0.65%,-6%,-12%,1.15%
CCC(O)C(O)(c1ccccc1)c1nc2ccccc2s1 (stereo not given),-9%,15%,6.75%,5%,11%,5.9%,-7%,23%,14%,7%,9%,2.2%,-7%,-12%,-2.65%,0%,15%,15.1%
